Pf growth 96h – P. falciparum growth inhibition at 96 hour, primary screen for plastid delayed-death inhibitors; 6.9% of 320,000 active; AID 504834; Potency, µM (series often up to 28.7 µM), without a hit: at the highest dose activity change, negative = inhibition, hits mostly inhibitors; P. falciparum luciferase reporter growth, 96 h; note: % is set by controls: 0 for no effect and ±100 for the full control effect
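Plates of compound plus infected erythrocytes (2% hematocrit, 0.05% parasitemia final) incubate 96 hours, 37 C, 5% CO2. Detection reagent added; reduced luminescence from the parasites' luciferase reporter flags inhibition.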
Pf growth 48h – P. falciparum growth inhibition at 48 hours (one generation); 5.9% of 310,000 active; Potency, µM (doses to about 28.7 µM), without a hit: at the highest dose activity change, negative = inhibition, actives largely listed as inhibitors; P. falciparum luciferase growth in erythrocytes, 48 h; note: % is set by controls: 0 for no effect and ±100 for the full control effect
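Luciferase-expressing P. falciparum in infected erythrocytes (2% hematocrit, 0.1% parasitemia final) in RPMI 1640/0.5% Albumax were exposed to compound for 48 hours at 37 C, 5% CO2; growth read as luminescence.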
NS1 inh – influenza NS1 inhibition; 0.4% of 270,000 active; Potency, µM (titrated, usually from 46.1 µM), for inactives: top-dose activity, positive = more growth; AID 2326; calls by dose curve; note: actives are rising curves; nearly all actives have a fitted effect of over 50% in size
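In this qHTS, NS1 from influenza A is expressed in budding yeast, where it slows growth. Cells are switched from glucose to 2% galactose medium (pH 6.0, -URA), treated with compound, and growth recovery is read at OD600.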
Sm TGR inh – inhibitors of Schistosoma mansoni thioredoxin glutathione reductase. 3% of 360,000 active. purified TGR, DTNB reduction, TNB absorbance 405 nm. AID 485364. Q962Y6. Potency, µM (top dose mostly 114 µM), inactives show at the top dose activity change, negative = inhibition, usual class: inhibitors; note: % is set by controls: 0 for no effect and ±100 for the full control effect; nearly all actives have a fitted effect of over 60% in size
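Kinetic colorimetric format: TGR-catalysed, NADPH-driven DTNB reduction monitored via TNB absorbance. Enzyme dispensed at 20 nM; compound exposure 15 min at room temperature before reaction start.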
AMA1 RON2 block – disrupts binding of P. falciparum AMA1 to RON2; AlphaScreen AMA1-biotinylated RON2 peptide binding; Potency, µM (doses to about 58.2 µM), inactives show at the top dose activity change, negative = inhibition, hits mostly inhibitors; 0.2% of 360,000 active;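 note: 0% = vehicle wells and -100% = peptide control; nearly all actives have a fitted effect of over 45% in size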
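AMA1 (3D7) with his tag at 25 nM final met compounds first, then biotinylated RON2 peptide at 25 nM; detection used donor plus acceptor beads, 10 µg/mL apiece, read by AlphaScreen after 30 min at room temperature.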
An asterisk follows results filed as active; [ ] = dose if it differs, or a comment. Sampled rows, rich in hits. Any-hit rate of the full collection: about 11%. Unless noted, calls come from the whole dose curve; as a rule, active = well fitted curve in the direction sought with a large enough effect; inconclusive = small, poorly fitted or top-dose-only effect, or another doubt; inactive = no such curve, though single readings can be large; an effect the other way counts as inactive or inconclusive. Potency is the fitted concentration of half-maximal effect.

Screening COc1cccc(CN2CCNC(=O)C2CC(=O)NCCN2CCCCC2=O)c1 (stereo not given) returned Pf growth 96h 10µM*, Pf growth 48h 10%, NS1 inh 14%, Sm TGR inh inconclusive and AMA1 RON2 block 0%.
COc1ccc(C2=C(Nc3ccccc3)c3ccccc3C2=O)cc1 was read as Pf growth 96h -93%, Pf growth 48h 1µM*, NS1 inh -8%, Sm TGR inh -2% and AMA1 RON2 block -12%.
`Oc1ccc2ccccc2c1N=Nc1ccccn1` gave Pf growth 96h 6.6µM*, Pf growth 48h inconclusive, NS1 inh -181%, Sm TGR inh -7% and AMA1 RON2 block 10µM*.
Screening C=CCOc1ccc(C2C(C#N)=C(N)N(Nc3ccccc3)C3=C2C(=O)CCC3)cc1OC (stereo not given) returned Pf growth 96h 4.7µM*, Pf growth 48h 8.3µM*, NS1 inh 10%, Sm TGR inh -3% and AMA1 RON2 block 0%.
Screening Cc1ccc(N2CCN(C(=O)c3ccccc3F)CC2)c(C)c1 returned Pf growth 96h 3.3µM*, Pf growth 48h -15%, NS1 inh -51%, Sm TGR inh 8% and AMA1 RON2 block -4%.
CCCCNC(=O)c1cc2c(=O)n(CC)c3ccccc3c2s1 was read as Pf growth 96h 6.6µM*, Pf growth 48h 2%[0.00184 µM], NS1 inh 3%, Sm TGR inh 5% and AMA1 RON2 block -4%.
`CCc1ccc(NC(=O)c2cccc(NC3=NC4CS(=O)(=O)CC4S3)c2)cc1` (stereo not given) gave Pf growth 96h 8%, Pf growth 48h -2%, NS1 inh 4%, Sm TGR inh 1% and AMA1 RON2 block 39%.
For CCC(=O)N1CCc2cc(Br)cc(S(=O)(=O)NCCN3CCCCC3CC)c21 (stereo not given) the results were Pf growth 96h inconclusive, Pf growth 48h inconclusive, NS1 inh 4%, Sm TGR inh -12% and AMA1 RON2 block 0%.
Screening CC1CCCCN1CCCNC(=O)c1c(O)nc2ccccn2c1=O (stereo not given) returned Pf growth 96h 11%, Pf growth 48h 16%, NS1 inh -18%, Sm TGR inh -9% and AMA1 RON2 block 6%.
For Cc1c(Cl)cccc1NC(=O)CNCc1ccccc1F the results were Pf growth 96h 19%, Pf growth 48h -11%, Sm TGR inh 1% and AMA1 RON2 block -11%.
CN(C(=O)CSc1nc2ccc([N+](=O)[O-])cc2s1)C1CCS(=O)(=O)C1 (stereo not given) was read as Pf growth 96h 9.3µM*, Pf growth 48h inconclusive, NS1 inh -4%, Sm TGR inh inconclusive and AMA1 RON2 block 4%.
Screening Cc1cc(N2C(=O)C3CCCN3C2c2cccc(Cl)c2)no1 (stereo not given) returned Pf growth 96h 4.7µM*, Pf growth 48h 9%, NS1 inh 2%, Sm TGR inh -22% and AMA1 RON2 block -13%.
CSc1nsc(/C=C/Nc2ccc(F)cc2)c1C#N was read as Pf growth 96h 6.6µM*, Pf growth 48h -23%, Sm TGR inh -15% and AMA1 RON2 block 25%.
Screening CC(C)C[C@H]1CN([C@@H](Cc2ccc(O)cc2)CN2CCC[C@H]2CN2C(=O)C(=O)NC[C@@H]2Cc2ccccc2)C(=O)C(=O)N1CC1CCCCCC1 returned AMA1 RON2 block -21%.
For Cc1cc(C(C)(C)C)c(OC(=O)[C@@H]2OC(c3ccccc3)=C[C@H]2c2ccccc2)c(C(C)(C)C)c1 the results were Pf growth 96h inconclusive, Pf growth 48h 5.2µM*, Sm TGR inh -13% and AMA1 RON2 block 1%.
For NC(=O)CCCCC(=O)OCCCc1cccs1 the results were Pf growth 96h 4.7µM*, Pf growth 48h -6%, NS1 inh 4%, Sm TGR inh inconclusive and AMA1 RON2 block -16%.
COC(=O)C1=C(c2ccc(OCc3ccccc3)cc2)C[C@@H]2CC[C@H]1N2C(=O)NCCc1ccc(F)cc1 was read as AMA1 RON2 block -9%.
For COc1ccc(S(=O)(=O)NN(C)C(=O)c2nn(-c3ccccc3)ccc2=O)cc1 the results were Pf growth 96h 5.9µM*, Pf growth 48h inconclusive, NS1 inh 6%, Sm TGR inh -4% and AMA1 RON2 block -7%.
Screening O=C(OCn1ncc(Cl)c(Cl)c1=O)c1ccccc1Cl returned Pf growth 96h 6%, Pf growth 48h 0%, NS1 inh -110%, Sm TGR inh 7.1µM* and AMA1 RON2 block -9%.
`O=C(Nc1ccccc1F)c1oc2ccccc2c1NC(=O)C12CC3CC(CC(C3)C1)C2` gave Sm TGR inh 2%.
For CCOC(=O)c1c(NC(=O)c2ccc(C)cc2)sc2c1CC(C)(C)NC2(C)C the results were Pf growth 96h 40%, Pf growth 48h 34%, NS1 inh 2% and Sm TGR inh 11%.
For Cc1nnc2ccc(-c3ccc(NS(=O)(=O)c4ccc(F)cc4F)cc3)nn12 the results were Pf growth 96h inconclusive, Pf growth 48h inconclusive, Sm TGR inh -2% and AMA1 RON2 block 3%.
For CCCOc1ccc(C(=O)CCC(=O)Nc2ccc(N3CCN(C)CC3)cc2)cc1 the results were Pf growth 96h inconclusive, Pf growth 48h inconclusive, Sm TGR inh -4% and AMA1 RON2 block -12%.
CCCOC(=O)C1=C(C)NC2=C(C(=O)CCC2)C1c1cc(OC)ccc1OC (stereo not given) was read as Pf growth 96h 5%, Pf growth 48h -15%, NS1 inh -5%, Sm TGR inh -19% and AMA1 RON2 block 0%.
CCOc1ccccc1NC(=O)c1c(NCc2sccc2C)sc2c1CCCCC2 was read as Sm TGR inh 40µM*.
COc1ccc(NC(=O)Nc2ccc3c(c2)C(=O)N([C@@H](C)CO)C[C@@H](C)[C@@H](CN(C)CC2CCCCC2)O3)cc1 was read as AMA1 RON2 block -4%.
O=C(CN1C(=O)CC(c2ccco2)Sc2ccccc21)Nc1ccccc1F (stereo not given) was read as Pf growth 96h inconclusive, Pf growth 48h inconclusive, NS1 inh -117%, Sm TGR inh 25µM* and AMA1 RON2 block -4%.
Screening O=C(NC1CCSC1=O)c1ccccc1 (stereo not given) returned Pf growth 96h inconclusive, Pf growth 48h 0%, NS1 inh 7%, Sm TGR inh -9% and AMA1 RON2 block 2%.
COC(=O)C1=C(c2ccc(F)cc2OCc2ccccc2)C[C@@H]2CC[C@H]1N2C(=O)NCc1ccc(Br)cc1 was read as Pf growth 96h inconclusive, Pf growth 48h 2.1µM*, Sm TGR inh 3% and AMA1 RON2 block -9%.
O=C1C2C(c3ccccc3)CC=CC2[C@H](c2ccc3ccccc3c2)N1Cc1ccccc1 (stereo not given in full) was read as Pf growth 96h inconclusive, Pf growth 48h inconclusive, NS1 inh -53%, Sm TGR inh -18% and AMA1 RON2 block 10%.

Screening data: PubChem BioAssay, National Center for Advancing Translational Sciences (NCATS)
